Tests used:
[1] = target: Sphingosine kinase 1 (Homo sapiens) (UniProt Q9NYA1); details: at 1 µM;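 further: mean SPHK1 inhibition value reported from the GSK PKIS kinase panel screen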
[2] = target: T1, Sphingosine kinase 2 (Homo sapiens) (UniProt Q9NRA0); details: at 0.1 µM
T1 sequence (whole entry): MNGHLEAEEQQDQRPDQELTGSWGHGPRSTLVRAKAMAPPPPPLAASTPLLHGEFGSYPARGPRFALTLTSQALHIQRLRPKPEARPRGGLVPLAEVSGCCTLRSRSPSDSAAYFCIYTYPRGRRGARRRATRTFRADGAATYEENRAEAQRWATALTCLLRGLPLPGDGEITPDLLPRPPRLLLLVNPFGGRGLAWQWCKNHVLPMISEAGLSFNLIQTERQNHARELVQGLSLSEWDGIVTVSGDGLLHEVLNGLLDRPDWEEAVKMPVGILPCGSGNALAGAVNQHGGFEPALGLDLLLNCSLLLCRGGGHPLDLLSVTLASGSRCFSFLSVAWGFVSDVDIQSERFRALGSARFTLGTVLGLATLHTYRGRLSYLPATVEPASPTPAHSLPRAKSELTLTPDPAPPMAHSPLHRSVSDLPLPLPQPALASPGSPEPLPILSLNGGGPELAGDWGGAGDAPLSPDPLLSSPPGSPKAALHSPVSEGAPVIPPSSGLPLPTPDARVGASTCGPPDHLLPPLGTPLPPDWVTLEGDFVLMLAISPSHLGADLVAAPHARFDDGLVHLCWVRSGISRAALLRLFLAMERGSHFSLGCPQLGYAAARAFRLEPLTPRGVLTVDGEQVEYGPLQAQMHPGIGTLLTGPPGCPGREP

[3] = target: T1, Sphingosine kinase 2 (Homo sapiens); details: at 1 µM
[4] = target: Casein kinase II subunit alpha (Homo sapiens) (UniProt P68400); details: at 0.1 µM
[5] = target: Casein kinase II subunit alpha (Homo sapiens) (UniProt P68400); details: at 1 µM
[6] = target: T2, Inhibitor of nuclear factor kappa-B kinase subunit alpha (Homo sapiens) (UniProt O15111); details: at 0.1 µM
T2 sequence (whole entry): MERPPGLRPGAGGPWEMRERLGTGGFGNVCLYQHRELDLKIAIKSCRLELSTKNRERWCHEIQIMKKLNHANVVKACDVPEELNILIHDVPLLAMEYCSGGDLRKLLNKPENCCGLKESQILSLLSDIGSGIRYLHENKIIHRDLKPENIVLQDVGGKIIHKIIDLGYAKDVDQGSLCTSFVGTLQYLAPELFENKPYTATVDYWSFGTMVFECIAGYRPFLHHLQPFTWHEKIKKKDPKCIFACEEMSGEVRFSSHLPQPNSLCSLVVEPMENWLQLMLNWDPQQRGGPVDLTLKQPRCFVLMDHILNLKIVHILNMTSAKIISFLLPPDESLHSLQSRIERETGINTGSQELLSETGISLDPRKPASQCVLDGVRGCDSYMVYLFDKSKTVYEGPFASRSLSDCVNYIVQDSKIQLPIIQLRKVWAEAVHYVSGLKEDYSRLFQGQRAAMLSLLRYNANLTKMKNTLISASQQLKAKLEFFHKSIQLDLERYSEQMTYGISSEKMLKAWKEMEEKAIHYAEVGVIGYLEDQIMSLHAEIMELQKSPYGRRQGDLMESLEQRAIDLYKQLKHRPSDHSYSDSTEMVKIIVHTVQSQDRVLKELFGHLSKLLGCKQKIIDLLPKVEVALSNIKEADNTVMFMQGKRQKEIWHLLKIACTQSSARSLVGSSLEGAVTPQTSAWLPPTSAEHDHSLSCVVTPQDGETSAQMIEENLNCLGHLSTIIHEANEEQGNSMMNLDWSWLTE

[7] = target: T2, Inhibitor of nuclear factor kappa-B kinase subunit alpha (Homo sapiens); details: at 1 µM
[8] = target: T3, Inhibitor of nuclear factor kappa-B kinase subunit beta (Homo sapiens) (UniProt O14920); details: at 0.1 µM
T3 sequence (whole entry): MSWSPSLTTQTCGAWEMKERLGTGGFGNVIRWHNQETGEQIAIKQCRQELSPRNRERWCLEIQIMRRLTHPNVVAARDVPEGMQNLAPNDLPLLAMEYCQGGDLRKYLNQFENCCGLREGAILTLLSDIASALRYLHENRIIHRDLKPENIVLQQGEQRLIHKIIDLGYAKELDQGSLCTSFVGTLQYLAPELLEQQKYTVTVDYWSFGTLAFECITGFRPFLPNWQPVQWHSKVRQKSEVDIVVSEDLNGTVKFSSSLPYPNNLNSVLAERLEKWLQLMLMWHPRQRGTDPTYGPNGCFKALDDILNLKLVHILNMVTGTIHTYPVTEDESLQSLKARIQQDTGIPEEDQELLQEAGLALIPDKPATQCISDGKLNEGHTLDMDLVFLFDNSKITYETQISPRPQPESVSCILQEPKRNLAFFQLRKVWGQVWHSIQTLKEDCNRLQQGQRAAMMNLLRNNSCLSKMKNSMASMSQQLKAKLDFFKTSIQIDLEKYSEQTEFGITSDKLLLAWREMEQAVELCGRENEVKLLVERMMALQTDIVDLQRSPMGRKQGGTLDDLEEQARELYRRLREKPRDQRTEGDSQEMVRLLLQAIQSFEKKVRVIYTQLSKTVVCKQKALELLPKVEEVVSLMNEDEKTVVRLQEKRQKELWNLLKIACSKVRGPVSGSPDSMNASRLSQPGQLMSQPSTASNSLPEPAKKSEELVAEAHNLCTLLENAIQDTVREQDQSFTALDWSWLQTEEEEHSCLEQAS

[9] = target: T3, Inhibitor of nuclear factor kappa-B kinase subunit beta (Homo sapiens); details: at 1 µM
[10] = target: T4, Inhibitor of nuclear factor kappa-B kinase subunit epsilon (Homo sapiens) (UniProt Q14164); details: at 0.1 µM
T4 sequence (whole entry): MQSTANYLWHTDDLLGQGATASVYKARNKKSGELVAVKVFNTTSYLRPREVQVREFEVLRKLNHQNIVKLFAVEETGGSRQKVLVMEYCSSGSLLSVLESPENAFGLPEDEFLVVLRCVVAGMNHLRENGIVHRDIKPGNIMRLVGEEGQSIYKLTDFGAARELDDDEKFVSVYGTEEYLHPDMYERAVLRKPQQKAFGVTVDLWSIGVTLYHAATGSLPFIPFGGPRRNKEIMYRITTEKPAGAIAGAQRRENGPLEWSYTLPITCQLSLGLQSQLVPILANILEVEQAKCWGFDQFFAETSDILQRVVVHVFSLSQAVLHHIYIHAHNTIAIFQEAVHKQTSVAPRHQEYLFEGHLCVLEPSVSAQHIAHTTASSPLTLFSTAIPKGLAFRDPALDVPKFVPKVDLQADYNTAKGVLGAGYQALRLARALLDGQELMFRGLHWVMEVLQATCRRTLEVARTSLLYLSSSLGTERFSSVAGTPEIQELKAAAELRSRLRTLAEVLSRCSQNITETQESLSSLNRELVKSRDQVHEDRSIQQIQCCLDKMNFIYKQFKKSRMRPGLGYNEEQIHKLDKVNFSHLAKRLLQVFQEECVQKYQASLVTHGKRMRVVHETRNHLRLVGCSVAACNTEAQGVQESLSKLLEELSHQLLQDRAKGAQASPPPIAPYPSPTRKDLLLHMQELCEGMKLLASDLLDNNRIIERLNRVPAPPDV

[11] = target: T4, Inhibitor of nuclear factor kappa-B kinase subunit epsilon (Homo sapiens); details: at 1 µM
[12] = target: T5, Serine/threonine-protein kinase Nek1 (Homo sapiens) (UniProt Q96PY6); details: at 0.1 µM
T5 sequence (whole entry): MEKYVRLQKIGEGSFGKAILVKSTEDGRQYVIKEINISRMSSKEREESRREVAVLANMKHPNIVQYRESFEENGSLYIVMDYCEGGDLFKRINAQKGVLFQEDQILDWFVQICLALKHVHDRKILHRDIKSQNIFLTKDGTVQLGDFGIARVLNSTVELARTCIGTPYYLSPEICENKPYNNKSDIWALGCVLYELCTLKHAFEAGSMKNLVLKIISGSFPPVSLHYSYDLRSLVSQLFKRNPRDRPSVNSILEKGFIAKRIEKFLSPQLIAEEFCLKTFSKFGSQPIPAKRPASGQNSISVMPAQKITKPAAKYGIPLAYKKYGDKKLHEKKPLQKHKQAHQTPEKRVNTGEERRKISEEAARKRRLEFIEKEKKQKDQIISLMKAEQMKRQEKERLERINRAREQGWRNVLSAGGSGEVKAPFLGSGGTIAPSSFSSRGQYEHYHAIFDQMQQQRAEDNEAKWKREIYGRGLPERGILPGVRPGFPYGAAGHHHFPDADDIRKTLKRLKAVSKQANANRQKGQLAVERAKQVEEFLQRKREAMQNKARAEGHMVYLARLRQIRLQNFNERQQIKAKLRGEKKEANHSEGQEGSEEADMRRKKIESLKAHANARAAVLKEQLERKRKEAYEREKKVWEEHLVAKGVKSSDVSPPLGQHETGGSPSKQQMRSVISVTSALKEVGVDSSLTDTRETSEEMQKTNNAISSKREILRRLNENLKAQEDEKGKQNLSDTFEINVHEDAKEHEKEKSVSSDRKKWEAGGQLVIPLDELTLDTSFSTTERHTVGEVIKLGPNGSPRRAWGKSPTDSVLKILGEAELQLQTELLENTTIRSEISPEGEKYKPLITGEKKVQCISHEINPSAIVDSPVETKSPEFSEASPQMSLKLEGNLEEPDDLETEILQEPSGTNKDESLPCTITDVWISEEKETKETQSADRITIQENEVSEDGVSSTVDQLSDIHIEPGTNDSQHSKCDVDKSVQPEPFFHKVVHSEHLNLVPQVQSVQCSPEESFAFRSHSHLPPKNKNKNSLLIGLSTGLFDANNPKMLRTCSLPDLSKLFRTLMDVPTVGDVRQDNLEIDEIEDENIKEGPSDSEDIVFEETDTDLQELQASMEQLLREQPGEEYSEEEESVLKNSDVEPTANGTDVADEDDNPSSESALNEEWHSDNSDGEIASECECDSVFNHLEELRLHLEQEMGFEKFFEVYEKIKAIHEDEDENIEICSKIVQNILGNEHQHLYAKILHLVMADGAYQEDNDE

[13] = target: T5, Serine/threonine-protein kinase Nek1 (Homo sapiens); details: at 1 µM
[14] = target: T6, Serine/threonine-protein kinase Nek2 (Homo sapiens) (UniProt P51955); details: at 0.1 µM
T6 sequence (whole entry): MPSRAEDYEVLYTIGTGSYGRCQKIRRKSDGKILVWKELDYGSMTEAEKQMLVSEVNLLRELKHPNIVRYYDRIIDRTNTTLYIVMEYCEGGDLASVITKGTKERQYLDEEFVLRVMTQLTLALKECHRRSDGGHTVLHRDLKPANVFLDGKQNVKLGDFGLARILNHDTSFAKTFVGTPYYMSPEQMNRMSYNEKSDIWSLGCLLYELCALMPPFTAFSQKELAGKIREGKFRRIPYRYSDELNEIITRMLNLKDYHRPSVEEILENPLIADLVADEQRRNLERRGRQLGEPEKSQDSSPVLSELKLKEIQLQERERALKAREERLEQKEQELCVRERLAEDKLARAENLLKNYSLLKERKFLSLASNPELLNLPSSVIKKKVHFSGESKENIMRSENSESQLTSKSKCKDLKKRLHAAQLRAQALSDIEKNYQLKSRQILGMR

[15] = target: T6, Serine/threonine-protein kinase Nek2 (Homo sapiens); details: at 1 µM
[16] = target: Serine/threonine-protein kinase Nek6 (Homo sapiens) (UniProt Q9HC98); details: at 0.1 µM
[17] = target: Serine/threonine-protein kinase Nek6 (Homo sapiens) (UniProt Q9HC98); details: at 1 µM
[18] = target: Serine/threonine-protein kinase Nek7 (Homo sapiens) (UniProt Q8TDX7); details: at 0.1 µM
[19] = target: Serine/threonine-protein kinase Nek7 (Homo sapiens) (UniProt Q8TDX7); details: at 1 µM
[20] = target: T7, Serine/threonine-protein kinase Nek9 (Homo sapiens) (UniProt Q8TD19); details: at 0.1 µM;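 further: reported value is the mean percent inhibition of NEK9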
T7 sequence (whole entry): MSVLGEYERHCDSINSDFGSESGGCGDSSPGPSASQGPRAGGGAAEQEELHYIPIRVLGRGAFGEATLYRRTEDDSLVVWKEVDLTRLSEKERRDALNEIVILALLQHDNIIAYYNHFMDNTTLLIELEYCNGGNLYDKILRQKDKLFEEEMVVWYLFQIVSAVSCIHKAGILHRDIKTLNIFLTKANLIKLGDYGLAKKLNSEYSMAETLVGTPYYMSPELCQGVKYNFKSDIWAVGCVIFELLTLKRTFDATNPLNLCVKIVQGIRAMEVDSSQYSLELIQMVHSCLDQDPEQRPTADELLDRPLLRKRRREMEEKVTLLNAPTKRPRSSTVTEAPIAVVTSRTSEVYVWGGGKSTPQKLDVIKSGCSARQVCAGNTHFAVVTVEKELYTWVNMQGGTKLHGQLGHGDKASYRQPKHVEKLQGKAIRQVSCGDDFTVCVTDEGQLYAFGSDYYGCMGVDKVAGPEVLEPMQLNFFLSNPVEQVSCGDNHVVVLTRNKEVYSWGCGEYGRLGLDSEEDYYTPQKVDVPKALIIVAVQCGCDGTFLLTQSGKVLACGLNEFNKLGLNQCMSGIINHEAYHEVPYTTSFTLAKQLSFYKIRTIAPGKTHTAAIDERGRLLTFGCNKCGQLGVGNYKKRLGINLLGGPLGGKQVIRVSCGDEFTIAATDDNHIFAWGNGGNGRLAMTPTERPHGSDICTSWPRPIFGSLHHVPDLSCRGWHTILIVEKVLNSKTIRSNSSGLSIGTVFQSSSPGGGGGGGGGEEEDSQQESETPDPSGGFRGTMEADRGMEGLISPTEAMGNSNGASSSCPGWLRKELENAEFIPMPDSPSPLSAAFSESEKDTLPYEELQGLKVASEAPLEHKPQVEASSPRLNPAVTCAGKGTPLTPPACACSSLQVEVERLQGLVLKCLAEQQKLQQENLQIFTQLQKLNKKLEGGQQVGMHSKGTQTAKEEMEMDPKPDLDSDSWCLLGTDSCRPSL

Chain of Casein kinase II subunit alpha (Homo sapiens) (P68400 whole entry, looked up): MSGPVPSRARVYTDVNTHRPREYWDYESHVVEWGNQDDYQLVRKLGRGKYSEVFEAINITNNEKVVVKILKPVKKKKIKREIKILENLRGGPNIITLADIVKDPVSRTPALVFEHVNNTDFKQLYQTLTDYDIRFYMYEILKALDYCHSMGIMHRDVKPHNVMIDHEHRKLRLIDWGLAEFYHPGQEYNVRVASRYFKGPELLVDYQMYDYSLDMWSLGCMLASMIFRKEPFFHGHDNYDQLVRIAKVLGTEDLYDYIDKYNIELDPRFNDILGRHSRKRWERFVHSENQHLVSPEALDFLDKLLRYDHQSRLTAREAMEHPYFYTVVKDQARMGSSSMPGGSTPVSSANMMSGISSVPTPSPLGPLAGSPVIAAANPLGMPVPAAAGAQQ
Chain of Serine/threonine-protein kinase Nek6 (Homo sapiens) (Q9HC98 whole entry): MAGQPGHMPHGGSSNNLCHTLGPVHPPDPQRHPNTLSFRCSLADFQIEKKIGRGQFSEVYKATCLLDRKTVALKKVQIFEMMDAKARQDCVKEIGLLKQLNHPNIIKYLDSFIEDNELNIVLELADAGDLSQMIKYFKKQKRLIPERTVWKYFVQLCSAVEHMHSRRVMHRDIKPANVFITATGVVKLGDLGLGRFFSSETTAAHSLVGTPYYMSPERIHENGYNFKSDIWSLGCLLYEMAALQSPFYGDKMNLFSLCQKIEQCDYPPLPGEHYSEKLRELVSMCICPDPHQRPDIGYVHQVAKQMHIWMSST
Chain of Serine/threonine-protein kinase Nek7 (Homo sapiens) (Q8TDX7 whole entry, looked up): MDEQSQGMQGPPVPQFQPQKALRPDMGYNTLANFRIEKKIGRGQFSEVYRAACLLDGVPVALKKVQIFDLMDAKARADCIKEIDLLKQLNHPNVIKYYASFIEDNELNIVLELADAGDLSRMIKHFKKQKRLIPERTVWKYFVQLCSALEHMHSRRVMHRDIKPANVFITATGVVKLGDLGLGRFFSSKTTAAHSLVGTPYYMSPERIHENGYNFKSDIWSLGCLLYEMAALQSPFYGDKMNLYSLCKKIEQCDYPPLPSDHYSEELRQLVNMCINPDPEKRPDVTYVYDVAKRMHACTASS
Chain of Sphingosine kinase 1 (Homo sapiens) (Q9NYA1 whole entry): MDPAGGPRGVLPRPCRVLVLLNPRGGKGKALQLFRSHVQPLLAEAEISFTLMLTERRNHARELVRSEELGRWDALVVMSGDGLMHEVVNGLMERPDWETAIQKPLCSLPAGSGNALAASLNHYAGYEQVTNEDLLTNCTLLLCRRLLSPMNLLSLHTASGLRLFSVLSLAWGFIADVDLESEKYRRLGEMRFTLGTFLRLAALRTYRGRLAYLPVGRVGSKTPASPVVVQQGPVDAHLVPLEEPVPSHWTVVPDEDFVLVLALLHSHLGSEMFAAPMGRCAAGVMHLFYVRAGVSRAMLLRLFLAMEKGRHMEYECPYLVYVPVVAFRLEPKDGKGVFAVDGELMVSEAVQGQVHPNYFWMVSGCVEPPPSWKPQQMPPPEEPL

**Q.** Which inhibition [1] does the source give for `Cc1cc(O)cc(C)c1/C=C/c1cncc(C(=O)OC(C)(C)C)c1` here?
**A.** -1.82%

**Q.** What about the inhibition [2] of the same molecule?
**A.** 0.51%

**Q.** And the inhibition [3]?
**A.** 0%

**Q.** And the inhibition [4]?
**A.** 4.48%

**Q.** And the inhibition [5]?
**A.** 7.86%

**Q.** And the inhibition [6]?
**A.** 2.35%

**Q.** What about the inhibition [7] of the same molecule?
**A.** 1.81%

**Q.** And the inhibition [8]?
**A.** 2.36%

**Q.** And the inhibition [9]?
**A.** 2.32%

**Q.** What about the inhibition [10] of the same molecule?
**A.** 4.19%

**Q.** And the inhibition [11]?
**A.** 91.7%

**Q.** What about the inhibition [12] of the same molecule?
**A.** 2.47%

**Q.** And the inhibition [13]?
**A.** 4.15%

**Q.** And the inhibition [14]?
**A.** 3.29%

**Q.** What about the inhibition [15] of the same molecule?
**A.** 2.53%

**Q.** And the inhibition [16]?
**A.** 1.87%

**Q.** And the inhibition [17]?
**A.** 2.59%

**Q.** And the inhibition [18]?
**A.** -2.32%

**Q.** What about the inhibition [19] of the same molecule?
**A.** 3.53%

**Q.** And the inhibition [20]?
**A.** 8.55%
